Here are results for 25 molecules from PubChem BioAssay (NCI).

About 79,000 compounds went through this panel and 15% of them were active in at least one assay; those are over-represented in the sample as a whole. Values without a mark were called inactive. The source made the active and inactive calls. Cut-off read from the data, not from the text of the source: active = growth inhibition above about 70%; inactive = the rest.

The test can be described thus: NCI Yeast Anticancer Drug Screen. Data for the mlh1 rad18 strain (AID 175). The following applies: S. cerevisiae mlh1 rad18 strain growth inhibition; at 50.0 µM; stronger effect = higher value. A digest of the protocol:
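Yeast w/ defined DNA-repair lesions; compound exposure; growth vs vehicle controls → % inhibition.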
With `COC1=CC23C=CC1[C@@H](c1ccccc1)C2=C(C)C(=O)N3C(=O)NC1CCCCC1` (stereo not given in full), the growth inhibition is 50.6%.
As for `O=c1c2c3c(sc2nc2n1N=C(c1ccc(Br)cc1)CS2)CCCC3`, the figure is -25.4%; as for `Cc1noc(NS(=O)(=O)c2ccc(N=Nc3cc(N=Nc4ccc(S(=O)(=O)Nc5onc(C)c5C)cc4)c4c(NC(=O)C(Cl)Cl)cccc4c3O)cc2)c1C` (tested in a mixture with another compound), 59.2%.
As for `CC(=O)OC1=CC2(OC(C)=O)CC(C)(C)C1C1C(=O)C=CC(=O)C12` (stereo not given), the figure is 17.1%.
Regarding `COC1CCC(/C(C#N)=C/c2ccco2)CC1` (stereo not given), the growth inhibition was 57.1%.
Under `CCN(CC)CCNc1cc(C)nc2c1ccc1c2ccc2c(NCCN(CC)CC)cc(C)nc21` stands 96.4% (active); under `O=c1sc(=S)[nH]c2ccccc12`, 72.2% (active); under `Oc1c(Br)ccc2c(O)c(Br)ccc12`, 89.4% (active).
`Nc1ccccc1CCc1ccccc1`: the growth inhibition is 85.7% (active).
As for `Cc1cc2c(cc1O)CC[C@@H]1[C@@H]2CC[C@]2(C)[C@@H](O)CC[C@@H]12`, the figure is 50%; as for `O=c1c2ccccc2sc2c([N+](=O)[O-])ccc(NCCNCCO)c12`, 83.3% (active).
For `NC(=S)NNc1c([N+](=O)[O-])cnn(-c2ccccc2)c1=O`, the growth inhibition is 71.2% (active).
`COc1ccccc1NC(=O)c1ccccc1F`: the growth inhibition was -9.6%.
Under `COc1ccc(/C=C2\SC(=S)N(/C=C(/C#N)C(=O)c3ccc4ccccc4c3)C2=O)cc1OC` stands 98.3% (active).
As for `COC(=O)C1(OC(=O)CCC(=O)O)C(=O)NC2=C1C(=O)c1ccccc1C2=O` (stereo not given), the figure is 47.2%; as for `Cc1cc(=O)c2c(ccc3cc4ccccc4cc32)[nH]1`, 59.1%.
As for `CCc1nc(N)nc(N)c1-c1ccc(N(C)Cc2ccccc2)c([N+](=O)[O-])c1`, the figure is 14.5%.
For the molecule `O=C1CSC(c2ccccc2O)N1c1ccc(-n2c(-c3ccccc3)nc3ccccc3c2=O)cc1` (stereo not given), the growth inhibition was 75.5% (active).
Consider `O=C(C[P+](c1ccccc1)(c1ccccc1)c1ccccc1)c1ccc(Br)cc1`, for which the growth inhibition is 96% (active).
As for `O=NN(CCCl)C(=O)Oc1ccc(OC(=O)N(CCCl)N=O)cc1`, the figure is 90.6% (active); as for `Cc1cccc(C[N+](C)(C)CCCO)c1C`, -4.7%.
As for `CC(C)NC(=O)OCCS(=O)c1c(Cl)c(Cl)nn1C` (stereo not given), the growth inhibition was 99% (active).
As for `COC1=CC(=O)[C@H]2CC(C)=CC[C@]2(C)C1=O`, the figure is 15.1%.
Under `Oc1ccc(O)c2c(O)c3ccccc3c(O)c12` stands 78.9% (active).
As for `O=[N+]([O-])c1cc(Br)cc(Br)c1O`, the figure is 68.4%.
